The test system of one experiment is Tov112D. Briefly: Primary qHTS to identify gynecologic anti-cancer compounds using libraries of approved drugs and bioactive compounds (AID 1345084). Also: nearly all actives have a fitted effect of over 55% in size. Also: potency is read from the fitted curve at half-maximal effect. As to activity change, negative = cytotoxicity: % is scaled to controls: 0 for no effect and ±100 for the full control effect. The settings on record: Gynecologic cancer cell panel viability, ATPlite luminescence, 48 h; series mostly up to 57.5 µM. The method in brief: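 Five-concentration response, 48 h; readout is ATP-driven luciferase luminescence.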
(qHTS replaces the single test concentration by a dilution series.)

Experiment [1] can be described thus: Drug repurposing screens with cells derived from glioblastoma tumor samples (AID 1345199). Also: nearly all actives have a fitted effect of over 40% in size. Also: potency is read from the fitted curve at half-maximal effect. As to activity, negative = cell killing: % is scaled to controls: 0 for no effect and ±100 for the full control effect. The settings on record: GBM patient neurospheres viability, ATP luminescence, 48 h. The method in brief:
(§1)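 Four patient lines of CD133+ GBM neurospheres were screened at several concentrations; hits were retested in those lines plus three slower-growing GBM lines, using 48-hour treatment and ATP-based viability.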

The test system of a further experiment is astro. The experiment is described as above. The settings on record: viability, ATP luminescence, 48 h; series mostly up to 45.9 µM. The essentials:
as §1

Experiment [2] addresses Nuclear receptor subfamily 1 group I member 2 (Rattus norvegicus) (UniProt Q9R1A7). Description: qHTS assay for small molecule activators of the rat pregnane X receptor (rPXR) signaling pathway (AID 651751; call rule not given here; also: 0% is about no effect). The conditions noted are these: rPXR reporter cells, luciferase (One-Glo), 24 h.
Experiment [3] in a line: qHTS assay for small molecule activators of the human pregnane X receptor (PXR) signaling pathway (AID 720659; call rule not given here; also: 0% is about no effect).
Where [4] appears, read: at 45.9 µM (top of the series), tumour line B.
The mark [5] stands for this setting: at 45.9 µM (top of the series), tumour line D.
[6] abbreviates: at 46.1 µM (top of the series), tumour line C.
Setting [7] is: at 46 µM (top of the series), tumour line A.
Where [8] appears, read: at 20 µM (top of the series), tumour line C.
[9] abbreviates: at 21.2 µM (top of the series), tumour line B.
[10] abbreviates: at 21.2 µM (top of the series), tumour line D.

Several values for one entry are separate records, joined by “and”; a condition that tells them apart may be missing. Equal entries are not always repeated. Values without a mark were called inactive. Results filed as inconclusive are left out. Activity calls are given as the source filed them. Unless noted, calls follow the shape of the dose curve; as a rule, active = well fitted curve in the direction sought with a large enough effect; inconclusive = small, poorly fitted or top-dose-only effect, or another doubt; inactive = no such curve, though single readings can be large; an effect the other way counts as inactive or inconclusive.

Chain of Nuclear receptor subfamily 1 group I member 2 (Rattus norvegicus) (Q9R1A7 whole entry, looked up): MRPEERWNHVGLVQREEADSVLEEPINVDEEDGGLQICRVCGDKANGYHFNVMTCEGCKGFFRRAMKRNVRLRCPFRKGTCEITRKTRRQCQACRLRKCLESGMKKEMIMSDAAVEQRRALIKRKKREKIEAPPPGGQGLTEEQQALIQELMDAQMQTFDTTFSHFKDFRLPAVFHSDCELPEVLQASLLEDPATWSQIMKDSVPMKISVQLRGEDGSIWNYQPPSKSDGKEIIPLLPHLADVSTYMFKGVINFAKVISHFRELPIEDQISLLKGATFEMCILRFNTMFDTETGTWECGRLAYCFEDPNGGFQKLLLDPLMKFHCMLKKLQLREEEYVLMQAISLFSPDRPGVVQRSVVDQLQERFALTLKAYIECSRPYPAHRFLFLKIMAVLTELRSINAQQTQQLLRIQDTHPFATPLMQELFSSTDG

For the compound `Cc1cc(-c2ccccc2)nnc1NCCN1CCOCC1`, the Potency result with Tov112D and in the experiment with astro was “inactive” throughout. In addition, the values for the activity, negative = cell killing in experiment [1] (setting [4]), in experiment [1] (setting [5]) and in experiment [1] (setting [6]) were -18.6%, -4.44% and -11.7%, respectively. In addition, the Potency in experiment [1] (tumour line A) is 12.6 µM (active).

On to `N=C(N)N1CCc2ccccc2C1`, for which the activity change, negative = cytotoxicity with Tov112D was -0.978% [at 6.55 µM]. In addition, the activity, negative = cell killing was -7.25% in experiment [1] (setting [4]), 0.46% in experiment [1] (setting [5]), -7.22% in experiment [1] (setting [7]) and -18.5% in experiment [1] (setting [6]). Also, the Potency entry with astro is “inactive”.

Regarding `CC(=O)Nc1ccc(OCC(O)CNC(C)C)cc1` (stereo unspecified), the Potency entry in the experiment with Tov112D and in the experiment with astro was “inactive” in each case. Further, the activity, negative = cell killing in experiment [1] (setting [4]) was -1.74%; in experiment [1] (setting [5]), -7.95%; in experiment [1] (setting [7]) it was -46.4%; in experiment [1] (setting [6]) it was -12.1%.

Take `OC1C(O)C(O)C(O)C(O)C1O` (stereo unspecified): the Potency entry in the experiment on Tov112D and in the experiment on astro was “inactive” in each case. For the same compound, the activity, negative = cell killing is -13.8% in experiment [1] (setting [4]), -13.1% in experiment [1] (setting [5]), -17.2% in experiment [1] (setting [7]) and -1.34% in experiment [1] (setting [6]).

As for `C=C[C@H]1CN2CC[C@H]1C[C@@H]2[C@@H](O)c1ccnc2ccc(OC)cc12`, the Potency result in the experiment with Tov112D and with astro was “inactive” each time. Besides, the activity, negative = cell killing in experiment [1] (setting [4]) is -7.35%; in experiment [1] (setting [5]) it was -6.69%; in experiment [1] (setting [6]), 11.9%. Also, the Potency in experiment [1] (tumour line A) was 12.6 µM (active).

As to `CCOCCn1c(N2CCCN(C)CC2)nc2ccccc21`, the Potency entry with Tov112D and in the experiment with astro was “inactive” each time. In addition, the activity, negative = cell killing in experiment [1] (setting [4]) is -14.8%; in experiment [1] (setting [5]) it was -9.28%; in experiment [1] (setting [6]), -16%. In addition, the Potency in experiment [1] (tumour line A) is 17.8 µM (active).

For `COc1ccc(C(=O)c2ccccc2O)c(O)c1`, the Potency result with Tov112D and with astro was “inactive” in each case. For the same compound, the activity, negative = cell killing is -19.6% in experiment [1] (setting [8]), 4.62% in experiment [1] (setting [9]) and -15.3% in experiment [1] (setting [10]).

With `COc1cc(N)c(Cl)cc1C(=O)NC1CCN(Cc2ccccc2)CC1`, the Potency entry in the experiment on Tov112D and with astro was “inactive” in each case. The activity, negative = cell killing in experiment [1] (setting [8]) was 12.2%; in experiment [1] (setting [9]), -4.38%; in experiment [1] (setting [10]), -20.9%. For the same compound, in experiment [1] (tumour line A), the Potency was 11.2 µM (active).

Turning to `NCCNc1cccc2ccccc12`, the Potency result in the experiment on Tov112D and in the experiment on astro was “inactive” throughout. For the same compound, the figures for the activity, negative = cell killing in experiment [1] (setting [4]), in experiment [1] (setting [5]) and in experiment [1] (setting [6]) were -17.3%, -24.3% and -28%, respectively. For the same compound, the Potency in experiment [1] (tumour line A) is 20 µM (active). Besides, the max response in experiment [2] is -3.2% and 4.24%.

As for `COP(=O)(OC)OC(c1ccc(Cl)cc1)P(=O)(OC)OC` (stereo unspecified), the Potency entry in the experiment on Tov112D and in the experiment with astro was “inactive” throughout. In addition, the activity, negative = cell killing was -15.7% in experiment [1] (setting [4]), -14.1% in experiment [1] (setting [5]) and -24.8% in experiment [1] (setting [6]).

Regarding `CCOc1ccccc1C(N)=O`, the Potency entry in the experiment with Tov112D and in the experiment with astro was “inactive” in each case. Also, the activity, negative = cell killing in experiment [1] (setting [4]) was -5.35%; in experiment [1] (setting [5]), -0.0314%; in experiment [1] (setting [7]), -26.8%; in experiment [1] (setting [6]), -1.96%. Also, the max response in experiment [2] is 2.38%. Further, the outcome in experiment [3] was inactive.

Turning to `C#C[C@]1(O)CC[C@H]2[C@@H]3CCC4=Cc5oncc5C[C@]4(C)[C@H]3CC[C@@]21C`, the Potency result in the experiment on Tov112D and in the experiment on astro was “inactive” each time. The activity, negative = cell killing in experiment [1] (setting [4]) was -5.62%; in experiment [1] (setting [5]), -8.01%; in experiment [1] (setting [7]), -25.3%; in experiment [1] (setting [6]), -28.8%.

Consider `CCCN(CCC)S(=O)(=O)c1ccc(C(=O)O)cc1`, for which the Potency result in the experiment on Tov112D and with astro was “inactive” each time. In addition, the activity, negative = cell killing is -5.41% in experiment [1] (setting [4]), 6.49% in experiment [1] (setting [5]), -4.85% in experiment [1] (setting [7]) and -7.91% in experiment [1] (setting [6]). The max response in experiment [2] is 7.36% and 2.17%. Moreover, in experiment [3], the compound was classed as inactive.

As to `CCCCCN=C(N)N/N=C/c1c[nH]c2ccc(OC)cc12`, the Potency in the experiment with Tov112D is 35.5 µM (active). Moreover, the activity, negative = cell killing in experiment [1] (setting [4]) is -10.3%; in experiment [1] (setting [5]), 8.03%; in experiment [1] (setting [6]), 9.98%. Further, in the experiment on astro, the Potency result is “inactive”.

Regarding `CC(=O)NC(=O)c1ccccc1O`, the Potency result in the experiment with Tov112D and in the experiment with astro was “inactive” in each case. Moreover, the activity, negative = cell killing was -6.43% in experiment [1] (setting [4]), -8.37% in experiment [1] (setting [5]), -24.9% in experiment [1] (setting [7]) and -17.7% in experiment [1] (setting [6]).

As to `CCCCNc1ccc(C(=O)OCCOCCOCCOCCOCCOCCOCCOCCOCCOC)cc1`, the Potency result with Tov112D and in the experiment on astro was “inactive” each time. Moreover, the activity, negative = cell killing in experiment [1] (setting [8]) was 19.8%; in experiment [1] (setting [9]), -6.92%; in experiment [1] (setting [10]) it was -6.38%; in experiment [1] (at 21.3 µM (top of the series), tumour line A), -27%.

Regarding `CCOC(=O)Nc1ccc2c(c1)N(C(=O)CCN1CCOCC1)c1ccccc1S2`, the Potency result in the experiment on Tov112D and with astro was “inactive” in each case. The activity, negative = cell killing in experiment [1] (setting [8]) is -16.1%; in experiment [1] (setting [9]) it was -11.1%; in experiment [1] (setting [10]), -19.6%.

Consider `Cc1cccc(C)c1NC(=O)CN1CCCC1`, for which the Potency entry in the experiment on Tov112D and in the experiment on astro was “inactive” throughout. Moreover, the activity, negative = cell killing in experiment [1] (setting [4]) was -9.15%; in experiment [1] (setting [5]), 5.92%; in experiment [1] (setting [6]), -8.15%.

On to `CCOc1ccc(NC(C)=O)cc1`, for which the Potency entry in the experiment with Tov112D and in the experiment with astro was “inactive” in each case. The activity, negative = cell killing in experiment [1] (setting [4]) was 4.81%; in experiment [1] (setting [5]), -8.88%; in experiment [1] (setting [7]), -27%; in experiment [1] (setting [6]) it was -1.2%. For the same compound, the max response in experiment [2] was 2.72% and -0.111%. For the same compound, in experiment [3], the compound was classed as inactive.

The values are drawn from PubChem BioAssay (NCATS).
